Screens from PubChem BioAssay.
Only some compounds are listed: those with a hit (about 3.4% of all), similar ones and a draw of the others.
KAT2A inh – qHTS Assay for Inhibitors of GCN5L2. Histone acetyltransferase KAT2A (Homo sapiens), Q92830. GCN5L2 HAT assay, ThioGlo1 CoA-SH fluorescence. Potency, µM (titrated, usually from 58.9 µM), for inactives: at the highest dose activity change, negative = inhibition, hits mostly inhibitors. 0.21% of 390,000 active. AID 504327, 2011; also: % is scaled to controls: 0 for no effect and ±100 for the full control effect
Target sequence (Q92830 whole entry, looked up): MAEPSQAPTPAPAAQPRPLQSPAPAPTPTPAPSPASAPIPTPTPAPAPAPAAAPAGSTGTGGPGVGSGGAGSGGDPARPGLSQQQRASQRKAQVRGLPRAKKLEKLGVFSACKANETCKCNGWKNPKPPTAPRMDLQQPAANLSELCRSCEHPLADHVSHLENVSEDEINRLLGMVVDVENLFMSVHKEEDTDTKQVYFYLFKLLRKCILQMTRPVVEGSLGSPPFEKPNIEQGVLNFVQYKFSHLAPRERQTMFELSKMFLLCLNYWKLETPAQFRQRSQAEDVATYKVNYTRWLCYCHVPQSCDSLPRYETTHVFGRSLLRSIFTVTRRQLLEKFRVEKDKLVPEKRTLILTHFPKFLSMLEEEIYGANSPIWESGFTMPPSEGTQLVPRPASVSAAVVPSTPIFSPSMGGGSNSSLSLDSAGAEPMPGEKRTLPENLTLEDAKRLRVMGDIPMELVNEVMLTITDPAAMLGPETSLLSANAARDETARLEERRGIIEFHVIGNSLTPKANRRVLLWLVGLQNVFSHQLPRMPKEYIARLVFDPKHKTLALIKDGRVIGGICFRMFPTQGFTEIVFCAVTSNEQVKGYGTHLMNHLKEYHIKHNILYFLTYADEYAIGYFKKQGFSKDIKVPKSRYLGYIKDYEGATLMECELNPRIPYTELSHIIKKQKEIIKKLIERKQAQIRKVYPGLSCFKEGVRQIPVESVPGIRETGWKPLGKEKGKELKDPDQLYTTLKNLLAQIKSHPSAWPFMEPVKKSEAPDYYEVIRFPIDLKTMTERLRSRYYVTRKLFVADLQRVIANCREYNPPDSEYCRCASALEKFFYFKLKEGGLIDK
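GCN5L2 (20nM final) in 50mM HEPES, 0.1mM EDTA pH 7.5, 0.01% Tween-20 was preincubated 15 min at room temperature with compound, then given ThioGlo1 (50uM), H3(1-25) peptide (75uM) and acetyl-CoA (70uM); CoA-thiol fluorescence (Ex340/Em540) was read at 0 and 20 min.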
PKM2 activator – qHTS Assay for Activators of Human Muscle isoform 2 Pyruvate Kinase; 0.34% of 260,000 active; Pyruvate kinase PKM (Homo sapiens), P14618; Potency, µM (titrated, usually from 57.5 µM), for inactives: at the top dose activation, usual class: activators; purified PKM2, Kinase-Glo ATP luminescence, activation; response scale: 0% is enzyme alone, no compound; also: % is scaled to controls: 0 for no effect and ±100 for the full control effect; nearly all actives have a fitted effect of over 55% in size
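hPK-M2, >95% pure; 0.1 mM ADP / 0.5 mM PEP final; imidazole pH7.2 buffer w/ 7 mM MgCl2, 50 mM KCl; 1 h RT; Kinase-Glo lum. Intermediate enzyme activity for dual inhibitor/activator qHTS.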
VDR inhibitor – Inhibitors of the vitamin D receptor (VDR): qHTS. Vitamin D3 receptor (Homo sapiens), P11473. VDR-SRC2-3 peptide fluorescence polarization, 2 h. Potency, µM, for inactives: max response, negative = inhibition, usual class: inhibitors. 0.93% of 400,000 active. AID 504847, 2011; also: % is scaled to controls: 0 for no effect and ±100 for the full control effect
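After 23 nl compound addition and a short centrifugation, plates sat for 2 hours at ambient temperature; polarization of fluorescence then indicated loss of VDR binding to peptide SRC2-3.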
Mito fusion act – qHTS Assay for Small Molecule Inhibitors of Mitochondrial Division or Activators of Mitochondrial Fusion; 0.23% of 320,000 active; Potency, µM (highest dose often 46.1 µM), for the others: at the top dose growth rescue (activation), hits mostly activators; AID 485298, 2010; S. cerevisiae fusion-defective mutant growth rescue, CellTiterGlo 48 h; also: % of control where 0% means no effect; nearly all actives have a fitted effect of over 45% in size
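Luminescent cell viability in 1536-well qHTS format served as the measure of rescued growth in ts fusion-mutant S. cerevisiae cultured on non-fermentable YPEG for 48 hours at 37C.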
GLS inh – qHTS for Inhibitors of Glutaminase (GLS); GLS enzymatic activity, qHTS titration; Potency, µM (titrated, usually from 45.5 µM), without a hit: at the top dose activity change, negative = inhibition, actives largely listed as inhibitors; 0.21% of 410,000 active; AID 624170, 2012; also: % is scaled to controls: 0 for no effect and ±100 for the full control effect
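Coupled fluorescence readout: glutamate oxidase/HRP/Amplex Red detect glutamate formed by hKGA from L-glutamine (1 mM solution added). Buffer 45 mM KH2PO4 pH 8.2, 0.02% Tween-20; reads at t0 and 30 min RT.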
PLK1 PBD inh – qHTS for Inhibitors of PLK1-PDB (polo-like kinase 1 - polo-box domain): Primary Screen | Serine/threonine-protein kinase PLK1 (Homo sapiens), P53350 | Plk1 PBD binding of FITC phosphopeptide, fluorescence polarization | Potency, µM, for the others: max response, negative = inhibition, hits mostly inhibitors | 2.8% of 360,000 active | AID 720504, 2013; also: series mostly up to about 57 µM; % is scaled to controls: 0 for no effect and ±100 for the full control effect; nearly all actives have a fitted effect of over 65% in size
* marks the source's active call; other numbers are inactive results; ? = inconclusive; . = no result shown; ! = a repeat was not active. Calls follow the shape of the dose curve; as a rule, active = well fitted curve in the direction sought with a large enough effect; inconclusive = small, poorly fitted or top-dose-only effect, or another doubt; inactive = no such curve, though single readings can be large; an effect the other way counts as inactive or inconclusive. Potency is read from the fitted curve at half-maximal effect.

SMILES	KAT2A inh	PKM2 activator	VDR inhibitor	Mito fusion act	GLS inh	PLK1 PBD inh
COc1ccc(S(=O)(=O)N(CC(N)=O)C2CCCCC2)cc1Cl	2.1%	21.9%	-16.0%	-4.4%	-6.8%	11.9µM*
C/C(=N/OC(=O)c1ccc(C)cc1)c1ccc(N2C(=O)C3CCCCC3C2=O)cc1 (stereo not drawn)	-0.6%	7.7%	?	2.2%	14.9%	29.9µM*
COC(=O)c1ccccc1NC(=O)CN1C(=O)CSC1=O	-6.7%	-2.4%	12.4%	-0.6%	3.8%	-8.9%
O=c1oc(-c2ccccc2)cc(Cl)c1Cl	0.0%	.	-23.2%	-58.5%	0.8%	10.6µM*
Oc1c(Cl)cc(Cl)cc1C=Nc1ccc(N2CCOCC2)cc1	-12.8%	.	44.7µM*	-13.0%	?	13.5%
COc1ccc(Cl)cc1S(=O)(=O)NC(C)C(=O)NCc1ccc2c(c1)OCO2 (stereo not drawn)	-5.7%	3.5%	?	-17.3%	-18.3%	23.8µM*
Cc1ccc(Nc2nc(NCc3ccco3)nc3nccnc23)cc1	.	.	-2.2%	.	.	.
CCOc1ccc(-c2nc(=S)[nH][nH]2)cc1	-8.2%	2.0%	-8.8%	8.9%	-2.7%	-19.6%
COc1cc(NS(=O)(=O)c2ccc(Nc3nc(-c4ccccc4)cs3)cc2)nc(OC)n1	-5.3%	0.4%	-16.1%	?	?	26.7µM*
Cc1cc(Br)ccc1NC(=O)CN(C)C(=O)CCSc1ccc(F)cc1	-2.3%	.	-3.2%	2.6%	6.5%	26.7µM*
CSCCC(NC(=O)c1cccc(C)c1)C(=O)NNC(=O)c1cccs1 (stereo not drawn)	3.4%	.	-7.5%	.	21.9%	-21.4%
CN(N)c1nc2ccccc2nc1C(F)(F)F	1.0%	-1.6%	-24.6%	-2.7%	?	21.2µM*
CCOc1ccc(N2C(=O)CC(Sc3ccccc3C(=O)O)C2=O)c([N+](=O)[O-])c1 (stereo not drawn)	-19.5%	?	-23.7%	-1.1%	4.2%	26.7µM*
Cc1ccc(SCC2(O)CCN(S(=O)(=O)c3ccc(Cl)cc3)CC2)cc1	-11.1%	-0.5%	-7.7%	?	?	-9.1%
C=C(C)C(=O)/C=C/c1ccc(Br)cc1	.	.	17.8µM*	.	.	.
O=C(CCCCCN1C(=O)[C@@H]2Cc3ccccc3CN2C1=O)Nc1cccc(F)c1	-6.3%	.	-2.1%	12.6µM*	0.2%	-12.7%
Cc1ccc(NC2=Nc3ccccc3CC2)cc1	-5.5%	-9.0%	13.3%	-0.2%	-7.9%	-2.9%
O=C(N/N=C/c1cc(Cl)ccc1O)c1ccncc1	-4.0%	-10.9%	?	2.1%	-20.0%	3.36µM*
Nc1ccc(C(=O)OCC(=O)N2CCc3ccccc3C2)cc1[N+](=O)[O-]	-3.3%	4.0%	-17.3%	11.2µM*	0.2%	1.6%
CCc1ccc2nc(N(CCN(C)C)C(=O)c3ccc4ncsc4c3)sc2c1	-10.4%	-0.2%	70.8µM*	-0.5%	9.0%	-29.6%
CC(C)C[C@@H](C(=O)N[C@@H](Cc1c[nH]c2ccccc12)C(N)=O)N1C[C@]2(CCCN2C(=O)[C@H](Cc2ccccc2)NC(=O)[C@H](Cc2ccccc2)NC(=O)[C@H](CCC(N)=O)NC(=O)[C@H](CCC(N)=O)NC(=O)[C@@H]2CCCN2C(=O)[C@H](CCCCN)NC(=O)[C@@H]2CCCN2C(=O)[C@@H](N)CCCNC(=N)N)CC1=O	-2.1%	.	-0.1%	.	.	.
Cc1ccc(CCNC(=O)c2cc3c(=O)oc4ccccc4c3s2)cc1	-0.5%	.	1.2%	.	2.6%	.
CCc1ccc(OCC(=O)c2c(O)c3ccccc3oc2=O)cc1	-8.9%	2.2%	-16.5%	-3.8%	15.3%	-27.1%
COc1ccc(-n2c(N)c(C(=O)NCC3CCCO3)sc2=S)cc1 (stereo not drawn)	1.5%	-0.5%	4.6%	0.4%	3.1%	-3.5%
O=C(CNS(=O)(=O)c1ccc([N+](=O)[O-])cc1)N/N=C/c1ccc(O)cc1O	4.1%	.	-16.5%	-0.3%	12.6µM*	-11.4%
SMILES	KAT2A inh	PKM2 activator	VDR inhibitor	Mito fusion act	GLS inh	PLK1 PBD inh
C[C@H](N)C(=O)NCC(=O)N[C@H]1CSSC[C@@H](C(=O)O)NC(=O)[C@H](CO)NC(=O)[C@H]([C@@H](C)O)NC(=O)[C@H](Cc2ccccc2)NC(=O)[C@H]([C@@H](C)O)NC(=O)[C@H](CCCCN)NC(=O)[C@H](Cc2c[nH]c3ccccc23)NC(=O)[C@H](Cc2ccccc2)NC(=O)[C@H](Cc2ccccc2)NC(=O)[C@H](CC(N)=O)NC(=O)[C@H](CCCCN)NC1=O	48.6%	.	-0.3%	.	.	.
O=S(=O)(c1ccc(Cl)cc1)N1CCOCC1	.	.	1.6%	.	.	.
[N-]=C=C1C(=S)NC(=O)[C@H]([n+]2ccccc2)[C@H]1c1ccc(Cl)cc1	11.2µM*	-19.0%	44.7µM*	-2.5%	1.4%	26.7µM*
CCCCOc1ccc(C(=O)CCN2CCCCC2)cc1	1.5%	4.6%	4.47µM*	-1.2%	1.1%	?
O=C(C1CCCN(Cc2ccc(Cl)cc2)C1)N1CCCCC1 (stereo not drawn)	7.4%	.	-4.9%	15.3%	0.9%	-3.9%
CCOC(=O)C1=C(C)N=c2s/c(=C/c3ccc(OCC(=O)O)cc3)c(=O)n2C1c1ccc(SC)cc1 (stereo not drawn)	?	0.5%	.	-3.9%	.	.
C/C(=N\NC(=O)c1cc(C(C)(C)C)[nH]n1)C12CC3CC(CC(C3)C1)C2	6.9%	-0.7%	-28.9%	2.3%	?	16.8µM*
CCOc1ccc(/C=C(\C#N)C(=O)Nc2sc3c(c2C(=O)OC)C(C(=O)OC)CC3)cc1OC (stereo not drawn)	?	.	20µM*	.	-19.8%	.
CSc1nc(SCCO)c2sc3nc(-c4ccco4)c4c(c3c2n1)CC(C)(C)OC4	12.6µM*	15.4%	-13.1%	-2.6%	?	-19.6%
Nc1nonc1C(=O)N/N=C/c1ccc(-c2ccc(Cl)c(C(=O)O)c2)o1	?	-1.8%	-1.7%	-4.4%	1.9%	-11.9%
COCOCCn1cc(CN2CCS(=O)(=O)N(Cc3ccc(-c4ccccc4)cc3)C(C(C)C)C2=O)nn1 (stereo not drawn)	.	.	.	.	-1.4%	-1.5%
COc1cccc(NC(=O)COC(=O)CNC(=O)C2CCCCC2)c1	3.0%	.	4.1%	-2.5%	0.6%	1.5%
c1ccc(-c2nc(-c3ccncc3)n[nH]2)nc1	2.0%	-28.3%	-12.2%	-3.1%	-18.5%	-1.1%
COc1ccc(-n2cnc(=S)[nH]c2=S)cc1	.	.	28.2µM*	.	16.9%	?
Cc1ccc2c(c1)C(c1ccccc1)N(C(=O)c1cccc([N+](=O)[O-])c1)CC(=O)N2 (stereo not drawn)	-1.1%	.	-9.6%	2.9%	6.0%	-1.3%
CCCCC(C(=O)NC1CCCC1)N(Cc1ccco1)C(=O)Cn1nnc(-c2ccc(F)cc2)n1 (stereo not drawn)	-6.5%	-21.8%	-16.6%	7.6%	-10.9%	23.8µM*
C=CCC(NCc1ccccc1)c1ccc(C)o1 (stereo not drawn)	.	.	-22.7%	.	-2.2%	10.6µM*
CC(C)COc1ccc(C(=O)OCCN2CCCCC2)cc1	-15.4%	.	5.9%	-0.9%	-1.3%	-6.2%
